This note sets out measurements from PubChem BioAssay (NCI).

This is part of a sample that, as a whole, favours compounds with a hit. Of some 83,000 tested, about 20% had one in any assay.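 Compound tested at a single concentration for 48 hours in 96-well plates; a percent growth value below 10 was scored as active.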 Activity calls are given as the source filed them.

The assay concerns LOX IMVI melanoma. Nature of the assay: NCI-60 one-dose screen, 48 h (100 = growth as untreated, 0 = no growth, -100 = all killed). As to conditions: 10 µM.
As to `CCN1CCN(CCC(=O)Nc2cccc(-n3cc(-c4ccncc4)c(-c4ccc(Cl)c(OC)c4)n3)c2)CC1`, the growth is -47.5% (active). Next, `Nc1ccn(Cc2nnc(CCC(=O)c3nc4ccccc4[nH]3)o2)c(=O)n1`: 53.9% (inactive). In the case of `Cc1ccc2nc(Cl)c(-c3nc4ccccc4o3)cc2c1`, the growth was 82.8% (inactive). As for `C/C=C/CSC(C)(C)C(=O)NC`, the growth is 97% (inactive). As for `COc1cc2c(Nc3ccc(S(N)(=O)=O)cc3)ncnc2c(OC)c1OC`, the growth was 99.9% (inactive). Next, `CC(=O)OC1C=CC(OC(C)=O)O1` (configuration not stated): 80.4% (inactive); `CC(=O)C1N=NCC1c1ccccc1` (configuration not stated): 103% (inactive). Next, `O=C(CN(C1CCCCC1)C1CCCCC1)Nc1ccc(S(=O)(=O)c2ccc(NC(=O)CN(C3CCCCC3)C3CCCCC3)cc2)cc1`: -81% (active); `Cc1c[nH]c(=O)n(Cc2nnc(CCC(=O)c3nc4ccccc4[nH]3)o2)c1=O`: 35.6% (inactive); `O=C(CCn1cnc2c(cc(-c3ccccc3)n2-c2ccccc2)c1=O)Nc1ccc(F)cc1`: 79.4% (inactive). Turning to `CN(C)CCOc1cccc(NC2=C(Cl)C(=O)C(Nc3cccc(OCCN(C)C)c3)=C(Cl)C2=O)c1`, the growth is -81.5% (active). Next, `CN1CCN(CCC(=O)Nc2cccc(-n3cc(-c4ccncc4)c(-c4ccc(Cl)c(O)c4)n3)c2)CC1`: 15.7% (inactive); `CC(=O)Nc1ccc(CC[C@H]2CCC/C=C/[C@@H]3C[C@H](O)C[C@H]3[C@H](O)/C=C/C(=O)O2)cc1`: -64.9% (active). On to `CN(C)CCN(Cc1ccccc1)c1ccc2ccccc2n1`, for which the growth was 88.8% (inactive).

As to `C/C(=N\O)c1ccc(NC(=O)CSc2nnc(-c3ccccc3)n2-c2ccccc2)cc1`, the growth was 63.6% (inactive). Regarding `CCC(CC)n1c(C)cc(=O)n1C(CC)CC`, the growth was 102% (inactive). Next, `CC[C@@H](C(=O)[C@H](C)[C@H](O)[C@@H](C)[C@H]1O[C@H]([C@@H](CC)C(=O)O)CC[C@H]1C)C1O[C@]2(C=C[C@@H](O)[C@]3(CC[C@@](C)([C@H]4CC[C@](O)(CC)[C@H](C)O4)O3)O2)[C@H](C)C[C@@H]1C` (some centres not stated): 29.3% (inactive). As to `O=C(O)c1cc([N+](=O)[O-])ccc1Oc1ccccc1`, the growth was 93.1% (inactive). Next, `O=[N+]([O-])c1cccc(/C=N/NC(=S)NC23CC4CC(CC(C4)C2)C3)c1`: 76.4% (inactive); `COc1cc(C(=O)n2nc(-c3cc(OC)c(OC)c(OC)c3)nc2N)cc(OC)c1OC`: 95.8% (inactive). With `COc1ccc(-c2n[nH]nc2-c2cc(OC)c(OC)c(OC)c2)cc1`, the growth was 9.46% (active). Turning to `C=CCN(CC=C)C(=O)[C@H](CC)[C@@H]1CC[C@@H](C)[C@@H]([C@H](C)[C@@H](O)[C@@H](C)C(=O)[C@H](CC)C2O[C@]3(C=C[C@@H](O)[C@]4(CC[C@@](C)([C@H]5CC[C@](O)(CC)[C@H](C)O5)O4)O3)[C@H](C)C[C@@H]2C)O1` (some centres not stated), the growth was 17% (inactive). In the case of `O=C(Nc1cccc2c1CCCC2)c1cc2ccccc2cc1O`, the growth was 27.2% (inactive). In the case of `O=C1/C=C/[C@@H](O)[C@@H]2C[C@@H](O)C[C@H]2/C=C/CCC[C@H](CCc2ccc(NC(=S)Nc3ccc4c(c3)C(=O)OC43c4ccc(O)cc4Oc4cc(O)ccc43)cc2)O1`, the growth was -51.4% (active).

Regarding `COc1cc(/C=C/c2cc(/C=C/c3ccc(O)c(OC)c3)nc(N)n2)ccc1O`, the growth is -16.1% (active). Next, `CC(=O)Oc1cc(OC(C)=O)c2ccccc2c1OC(C)=O`: 48.3% (inactive); `CCOc1ccccc1/C=N\N=C\c1ccccc1O`: 90.3% (inactive).
